The panel holds about 79,000 compounds, 15% with a hit somewhere; the sample as a whole holds those more often. Rule as the data show it: active = growth inhibition above about 70%; inactive = the rest.
How the values were obtained:
[1] = NCI Yeast Anticancer Drug Screen. Data for the rad50 strain (AID 155);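 also: 0% = growth of vehicle-only cultures of the same strain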; conditions: S. cerevisiae rad50 strain growth inhibition; at 50.0 µM; hits give high values
Method in brief: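 Growth of the mutant yeast was measured after compound exposure and referenced to vehicle-treated cultures.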

[2] = NCI Yeast Anticancer Drug Screen. Data for the mec2-1 strain (AID 157); conditions: S. cerevisiae mec2-1 strain, at 50.0 µM, hits give high values
Method in brief: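 Using mec2-1 yeast: add compound, measure growth, express inhibition versus vehicle-treated cultures.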

[3] = NCI Yeast Anticancer Drug Screen. Data for the sgs1 mgt1 strain (AID 161);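 also: 0% = growth of cultures given vehicle only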; conditions: S. cerevisiae sgs1 mgt1 strain, at 50.0 µM, hits give high values
Method in brief: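 Percent growth inhibition was derived by comparing compound-exposed mutant yeast with vehicle-exposed cultures. The strain carries alterations in DNA damage repair.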

[4] = NCI Yeast Anticancer Drug Screen. Data for the cln2 rad14 strain (AID 165);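 also: 0% = growth equal to vehicle treated cultures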; conditions: S. cerevisiae cln2 rad14 strain, at 50.0 µM, hits give high values
Method in brief: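 Yeast strain cln2 rad14, bearing defects in cell cycle control and DNA repair, serves as the test system; values reflect growth inhibition compared with vehicle.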

[5] = NCI Yeast Anticancer Drug Screen. Data for the bub3 strain (AID 167); conditions: S. cerevisiae bub3 mutant strain, at 50.0 µM, hits give high values
Method in brief: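 Whole-cell yeast assay. The mutant strain was incubated with compounds, and growth inhibition was determined by comparison with vehicle-treated cells.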

[6] = NCI Yeast Anticancer Drug Screen. Data for the mlh1 rad18 strain (AID 175); conditions: S. cerevisiae mlh1 rad18 strain growth inhibition; at 50.0 µM; hits give high values
Method in brief: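 Steps: expose repair-defective yeast to compound; measure growth; express inhibition against vehicle-treated controls.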

Measured: growth inhibition

CCCCCC(=O)NCCCOC
inactive: [1] -20% | [2] 10.8% | [3] -0.35% | [4] -46.4% | [5] -13.7% | [6] -8.9%

Cc1cc(C(F)(F)F)cc(-n2nc(NS(=O)(=O)c3cc(C)c(Cl)cc3S)nc2N)n1
inactive: [1] 13.1% | [2] 10.1% | [3] 15.4% | [4] -2.9% | [5] 4.5% | [6] 33.5%

O=C(O)c1ccc(Cl)cc1CC(Cl)(Cl)Cl
inactive: [1] 3.55% | [2] 25.5% | [3] 15.1% | [4] 24.5% | [5] 21.1% | [6] 17.1%

CCCCS(=O)(=O)C[N+](C)(CC)CC
inactive: [1] 34.1% | [2] -0.7% | [3] -5.45% | [4] -6.85% | [5] -4.65% | [6] 3.45%

CCc1c(CBr)c(=O)[nH]c2ccccc12
inactive: [1] 8.7% | [2] -8.1% | [3] -10.8% | [4] 0.9% | [5] 1.3% | [6] 2.55%

C=CCN1C(=O)CC2[C@@H]3CCc4cc(O)ccc4C3CC[C@]2(C)C1=O (stereo partly drawn)
inactive: [1] -0.65% | [2] -12.7% | [3] -7.6% | [4] 22.8% | [5] 8% | [6] 1.25%

CS(=O)(=O)OC1CCCS(=O)(=O)c2ccccc21 (stereo not drawn)
inactive: [1] -12.9% | [2] -12.8% | [3] 3.65% | [4] -46.9% | [5] -1% | [6] -6.45%

CCOc1ccc(OCC)c(C(=O)CCC(=O)Nc2ccc(Br)cc2)c1
inactive: [1] -8.9% | [2] -2.9% | [3] -8.3% | [4] -12.8% | [5] 1.45% | [6] -6.75%

CCC(C)C(NN)C(=O)O (stereo not drawn)
inactive: [1] 0.7% | [2] -5.55% | [3] -22.4% | [4] -24.6% | [5] 0% | [6] -37.3%

O=C(O)c1ccc2c(c1)S(=O)(=O)c1ccccc1C2=O
inactive: [1] 14.1% | [2] 17.5% | [3] -3.8% | [4] 9.6% | [5] 23.9% | [6] 17.1%

N#Cc1ccc(OCCCOc2ccccc2)cc1
inactive: [1] 4.2% | [2] 47.5% | [3] 20.8% | [4] -2.7% | [5] 37.4% | [6] 4.5%

COC(=O)CC1(C)[C@H](O)[C@H]2OC(C)(C)O[C@H]2[C@@H]1O (stereo partly drawn)
inactive: [1] 7.7% | [2] -10.6% | [3] -18.2% | [4] -3.25% | [5] -7.5% | [6] 38.2%

CC(C)c1ccc(C(=O)OCC2CCCO2)cc1 (stereo not drawn)
inactive: [1] 7.95% | [2] 13.1% | [3] 6.5% | [4] -13.7% | [5] -5.3% | [6] 3.65%

COc1ccccc1NC(=O)NC1CCCCC1
inactive: [1] -2.8% | [2] -4.65% | [3] -8.2% | [4] -88% | [5] 5.5% | [6] -15.2%

CCNc1ccc(Cl)cc1[N+](=O)[O-]
inactive: [1] -28.8% | [2] -66.2% | [3] 11.9% | [4] -6.95% | [5] -33.4% | [6] -26.6%

O=C1CC(O)C2C(=O)c3c(c(Cl)c4ccccc4c3O)C(=O)C2C1 (stereo not drawn)
inactive: [1] 12.1% | [2] 12.4% | [3] 10.2% | [4] 4.75% | [5] 3.85% | [6] 20.3%

CCOC(=O)C(CO)NC(=O)c1cnc2ccccc2c1 (stereo not drawn)
inactive: [1] 16.4% | [2] 1.65% | [3] 13.1% | [4] -29.8% | [5] -30.4% | [6] 12.8%

COc1ccc(CN2CCCN(Cc3ccc(OC)cc3OC)C2c2ccc(N(C)C)cc2)c(OC)c1
inactive: [1] 39.9% | [2] 14.5% | [3] 21.1% | [4] 3.6% | [5] 15.7% | [6] 12.1%

C=C(C)COC(=O)Nc1cccc(Cl)c1
inactive: [1] 58.9% | [2] -4.15% | [3] 4.7% | [4] 13.4% | [5] 10.2% | [6] 24.9%

OC(Cc1ccccc1)CN1CCN(c2ccccc2)CC1 (stereo not drawn)
inactive: [1] 10.4% | [2] 4% | [3] 8% | [4] 17.1% | [5] 8.05% | [6] 4.05%

COc1ccc(C2=NNC(=O)OC2c2ccccc2)cc1 (stereo not drawn)
inactive: [1] 29.1% | [2] 16.9% | [3] 28.2% | [4] -29.6% | [5] 26.3% | [6] 28.9%

O=C(Nc1nncs1)c1ccncc1
inactive: [1] -14.8% | [2] -5.75% | [3] -13.2% | [4] 7.1% | [5] -28.8% | [6] -46.1%

CSc1nc(-c2ccc([N+](=O)[O-])cc2)oc1/N=C/c1ccc([N+](=O)[O-])cc1
inactive: [1] -8.45% | [2] -9.65% | [3] -14.6% | [4] -29.1% | [5] 3% | [6] 4.35%

CC12CC3CC(C1)CC(NCCO)(C3)C2
inactive: [1] -0.8% | [2] -13.7% | [3] -14.3% | [4] -83.7% | [5] -5.45% | [6] -4.35%

Cc1cccc(Cl)c1NC(=O)C(Cl)Cl
inactive: [1] 6.35% | [2] 9.75% | [3] 8% | [4] 4.55% | [5] 17.3% | [6] 14.9%

CC(C)(C)C(=O)C[n+]1ccccc1
inactive: [1] 3.85% | [2] -6.45% | [3] 8.45% | [4] -15% | [5] 5.35% | [6] 15.2%

Cc1cccc(CN(C)C)c1C=C(c1ccccc1)c1ccccc1
inactive: [1] 11.9% | [2] -1% | [3] 10.6% | [4] -0.05% | [5] 8.7% | [6] 33%

NC(=O)c1ncn(C2OC(CO)C(O)C2O)c1NC=O (stereo not drawn)
inactive: [1] 1.95% | [2] -3.9% | [3] -2.25% | [4] 7.6% | [5] 9.85% | [6] 17.9%

CC[N+](CC)(CC)CCCC[P+](CC)(CC)CC
inactive: [1] 15.8% | [2] -9.15% | [3] 8.8% | [4] 9.9% | [5] 10.2% | [6] 13.7%

CC(=O)/C=C(\c1ccccc1)c1c(O)c2ccccc2oc1=O
inactive: [1] -2% | [2] 9.15% | [3] 4.45% | [4] 7.2% | [5] 3.85% | [6] 6.15%

CCCCOB1OC(c2ccccc2)(c2ccccc2)c2ccccc2C(c2ccccc2)(c2ccccc2)O1
inactive: [1] 31.1% | [2] 3.65% | [3] 27.2% | [4] 3.85% | [5] -2.1% | [6] 22.6%

COC(=O)C(C(=O)C(=O)Nc1cccc(OC)c1)c1cnc2ccccc2n1 (stereo not drawn)
inactive: [1] -16.4% | [2] -8.85% | [3] -9.45% | [4] 21.2% | [5] 6.9% | [6] -10.5%

CC(O)C12OC1CC1C3CC4OC45CC(O)CCC5(C)C3CCC12C (stereo not drawn)
inactive: [1] 36.5% | [2] 20.6% | [3] 38.7% | [4] 31.1% | [5] 36.9% | [6] 9.1%

COc1cc2c(cc1OC)C(=O)C1(C2)[C@H](c2ccccc2)C2C(=O)c3cc(OC)c(OC)cc3C2[C@H]1c1ccccc1 (stereo partly drawn)
inactive: [1] -2.5% | [2] 3.25% | [3] 29.9% | [4] 17.6% | [5] 46% | [6] 23.1%

C=C(Br)C[N+](CC)(CC)CC
inactive: [1] -14.3% | [2] -3.3% | [3] -9.4% | [4] 15.8% | [5] -8.85% | [6] -9.25%

Clc1ccccc1C(Nc1ncccn1)Nc1ncccn1
inactive: [1] 11.1% | [2] 15% | [3] -8.05% | [4] -0.25% | [5] 41% | [6] 13.1%

O=C(O)/C=C(\CC(=O)O)C(=O)O
inactive: [1] 12.8% | [2] 11.9% | [3] -21.9% | [4] 8.15% | [5] -21.1% | [6] 1.15%

NCCNC(=O)Cc1cccc2ccccc12
inactive: [1] -21.1% | [2] -48% | [3] -5.15% | [4] 3.6% | [5] -36.5% | [6] -3.05%
